Compounds with a hit are over-represented: about 19% of the library has one in this group of screens.
MARV entry inh: qHTS for inhibitors of binding or entry into cells for Marburg Virus; 1.8% of 300,000 active; AID 540276, 2011; Marburg virus pseudotyped entry inhibition, cell reporter; Potency, µM (series often up to 37.8 µM), without a hit: top-dose activity change, negative = inhibition, most hits filed as inhibitors; calls by dose curve; tested in HEK293 cells; further: potency means the concentration at half of the fitted maximal effect; on the % scale 0 is the no-effect control and ±100 the full control effect
Shiga inhibitor: A qHTS for Small Molecule Inhibitors of Shiga Toxin; inhibition, % at 38.7 µM; 9.2% of 290,000 active; Vero cells, Shiga toxin protein synthesis inhibition reporter; in the data active means inhibition mostly above about 28%, no sharp cut-off; inactive means mostly below about 43%; further: 0% is about no effect
Pf growth 96h: Primary qHTS for delayed death inhibitors of the malarial parasite plastid, 96 hour incubation; P. falciparum luciferase reporter growth, 96 h; 6.9% of 320,000 active; Potency, µM (titrated, usually from 28.7 µM), for the others: at the top dose activity change, negative = inhibition, actives largely listed as inhibitors; AID 504834, 2011; further: potency means the concentration at half of the fitted maximal effect; on the % scale 0 is the no-effect control and ±100 the full control effect
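Parasite growth measured via integrated firefly luciferase reporter in P. falciparum. Infected erythrocytes at 2% hematocrit, 0.05% parasitemia final were treated 96 hours at 37 C under 5% CO2, and luminescence was read.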
Pf growth 48h: Primary qHTS for delayed death inhibitors of the malarial parasite plastid, 48 hour incubation; 5.9% of 310,000 active; P. falciparum luciferase growth in erythrocytes, 48 h; Potency, µM (titrated, usually from 28.7 µM), without a hit: at the highest dose activity change, negative = inhibition, actives largely listed as inhibitors; AID 504832, 2011; further: potency means the concentration at half of the fitted maximal effect; on the % scale 0 is the no-effect control and ±100 the full control effect
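Luciferase-expressing P. falciparum in infected erythrocytes (2% hematocrit, 0.1% parasitemia final) in RPMI 1640/0.5% Albumax were exposed to compound for 48 hours at 37 C, 5% CO2; growth read as luminescence.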
CHX counter: Cycloheximide Counterscreen for Small Molecule Inhibitors of Shiga Toxin; cell reporter, cycloheximide protein synthesis inhibition counterscreen; max response, %; 12% of 300,000 active; AID 2314, 2010; in the data active means max response mostly above about 13%, no sharp cut-off; inactive means mostly below about 14%; further: read at 38.3 µM for the half of the compounds with a filed dose; 0% is about no effect
LASV entry inh: qHTS for Inhibitors of binding or entry into cells for Lassa Virus | Potency, µM (doses to about 37.9 µM), inactives show at the top dose activity change, negative = inhibition, usual class: inhibitors | Lassa virus pseudotype entry inhibition, cell reporter | 1.2% of 300,000 active; calls by dose curve; tested in HEK293 cells; further: potency means the concentration at half of the fitted maximal effect; on the % scale 0 is the no-effect control and ±100 the full control effect; nearly all actives have a fitted effect of over 50% in size
An asterisk follows results filed as active; ? = inconclusive; . = no result given; [ ] = another dose, or the depositor's remark. Unless noted, the call rests on the fitted dose curve; in most records, active means well fitted inhibition curve with a large enough effect; inconclusive means small, poorly fitted or top-dose-only effect, or another doubt; inactive means no such curve, though single readings can be large or run the other way.

SMILES	MARV entry inh	Shiga inhibitor	Pf growth 96h	Pf growth 48h	CHX counter	LASV entry inh
O=C(NCc1cccs1)c1ccc2c(c1)OCCO2	14%	22	3%	58%	37*	12%
Cc1onc(-c2ccccc2Cl)c1C(=O)Oc1cc(N)n(S(=O)(=O)c2ccc(F)cc2)n1	?	-17	?	6%	-3	-20%
CCC1CCCCN1C(=O)CCS(=O)(=O)c1ccccc1 (stereo unspecified)	?	76*	1%	83%	34*	37%[46.1 µM]
Cc1ccc(S(=O)(=O)N2CCCCC2)cc1NC(=O)Cn1ccc(C(F)(F)F)n1	-11%	-7	-15%	?	0	-22%
Cc1ccccc1-c1nnc(SCC(=O)Nc2cccnc2Cl)o1	?	.	.	.	.	2µM*
Nc1nc(COc2ccc(F)cc2Cl)nc(N2CCCCC2)n1	?	-9	18%	8%	8	-12%[46.1 µM]
CCc1ccc(C(=O)NC2CCCCC2)s1	23%	67*	.	254%	53*	60%[14.3 µM]
CCn1cc(C(=O)N[C@@H](CC(C)C)C(=O)NCCCn2ccnc2)c(=O)c2cc3c(cc21)OCO3	.	-8	?	?	9	.
COC(=O)c1ccc(Oc2cc(C)nc(Cl)n2)cc1	.	18	24%	26%	6	.
CC1CCc2c(sc3nc(CSc4n[nH]c(N)n4)[nH]c(=O)c23)C1 (stereo unspecified)	-5%	37*	3%	-2%	13	?
COc1cc2nc(N3CCN(C(=O)[C@@H]4COc5ccccc5O4)CC3)nc(N)c2cc1OC	.	.	13µM*	15µM*	.	.
S=c1[nH]nc(-c2ccccc2)n1/N=C/c1ccc(-c2ccccc2Cl)o1	0.71µM*	4	?	-6%	-2	0.82µM*
CC(=O)Nc1ccc(-n2c(C)nc(=O)c(-c3ccccc3)c2C)cc1	18%	-10	5.2µM*	-12%	-1	-4%
C/C(=N\N1CCCCC1c1cccnc1)c1c(O)n(C2CCCCC2)c(=S)[nH]c1=O (stereo unspecified)	15µM*	-7	3.3µM*	9.3µM*	-4	?
CC(C)CNC(=O)c1cc(-c2ccc3c(c2)OCO3)on1	.	74*	34%	161%	39*	.
Cc1ccc(-n2nc3c4c(cccc4c2=O)-c2ccccc2-3)cc1	?	-5	?	?	-2	-24%
COc1ccc2cc(C(=O)/C=C/c3cc(OC)c(O)c(OC)c3)ccc2c1	?	39	?	?	16	?
CCOCCCNC(=O)c1ccc(Cn2c(=O)[nH]c3ccsc3c2=O)cc1	-12%[46.1 µM]	32	-29%	-20%	14	-2%[46.1 µM]
CC(=O)Nc1ccc(C#Cc2ccc(NC(C)=O)cc2)cc1	4.6µM*	68*	72%	47%	34*	7.3µM*
COc1ccc(S(=O)(=O)NCCNC(=O)N2CCOCC2)cc1	.	-12	4%	81%	-2	.
CN(c1cccc(NC(=O)CSc2ccc(Cl)cc2)c1)S(C)(=O)=O	-28%	3	.	10%	-1	?
CCc1nc(C)cn1S(=O)(=O)c1cc(Br)ccc1OC	19%	-16	23%	?	-5	0%
O=C1CS/C(=N/N=C/c2ccccc2)N1Cc1ccco1	10%	45*	42%	19%	25*	-18%
COC(=O)CCc1c(C)c(C#N)c2nc3ccccc3n2c1N1CCCC1	1%	-3	?	?	-2	-30%[14.3 µM]
Nc1ccc(-c2nc3ccc(-c4nc5ccccc5o4)cc3[nH]2)cc1	7.1µM*	39	24%	9.3µM*	28*	-29%
COCC(=O)Oc1c(Sc2ccccc2[N+](=O)[O-])c(C)nn1C(C)(C)C	4%[46.1 µM]	-4	?	?	2	16%

Source: PubChem (National Center for Advancing Translational Sciences (NCATS))
